This note sets out measurements from the supplement of paper PMC6555819.

The subject of one assay is RARb homodimer (NR concentration 270 nM). The assay can be described thus: PBM binding z-score (relative to random genomic background probes); higher = stronger binding; sequences stand for … in GC…GCGATTGACAGCGTAGAATGAAGG
In short, it runs like this: (§1)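 The probes on custom Agilent 4×180K protein-binding microarrays were double-stranded, with 34-nt variable regions bearing direct-repeat seeds, single-nucleotide variants, half-site ablations and random human genomic background sequences. Incubation lasted 1 h with ligand-free nuclear receptor dimers in PBS pH 7.4, 2% milk, 0.02% Triton X-100, 1 mM DTT, 0.2 mg/mL BSA and 0.4 mg/ml salmon testes DNA. Antibodies against each partner (one per run) detected bound dimers, and fluorescence scans were regression-normalized. Binding z-scores take the random background probes as reference.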
For the sequence CCTGCTAGGTCATGGGCAGCTAATCTACAGTATG, the PBM binding z-score is 2.79.
On to GCGACTGGGGCATCAGCAGGTTACCAGAACTTAA, for which the PBM binding z-score worked out at 0.768.
TTACCAAGGTGAGGGTCGTTGATCCCTCTGTAGA registered a PBM binding z-score of 0.945.
Still for that read-out and setting: the same measure for ATATGTAGGTTATCGGGTCATTGAGTTTGCGCAT: 3.16; for ATCTGTAGGTAAAGTTCAGTGAAAGATCGATAGA: 2.24.
In turn, TCTCGGAGGACACGAAGGTCACAGCTTTCCAGAG gave a PBM binding z-score of 4.54.
The sequence CCTACTCGGCCAAGGTCATTGATCAGTCAAAGCA came in with a PBM binding z-score of 3.33.
As to CCTACTGGGCCATCAAGTCATTGATATCAACGTT, the PBM binding z-score is 0.27.
The same measure, in the same setting: to ACTAGCAGGCCAATGGTCACTCAAGATTAGTCCG belongs 0.496; to AGTCACAGTTCAGGACGAGGTAACGTAAAGCACG, 1.66; to TCATATAGGTAAATCCTAGGTGAAAGTCCGATCT, 0.18.
On the same count and under the same terms, the same measure for TCTTGTAGATCCATAGAGGTTAAGAAAGTGCGCT: 1.25; for CGTTCAAGGTCAGAGAGGTCAGTGAATGCCGAGT: 5.35; for TGACCAAGGTGAAAGGTCGTTGATGCACGCCTTG: 2.49.
The same measure, in the same setting: the same measure for CGTCCAAGGTTAGAGAGGTCAGTGAATGCCGAGT: 4.23; for ACTAGTTGGTCAGCTGACGTCACACACAATTCGG: 0.958.
The sequence GCTGCTAGGTCAACTGTTGGTCAGCTAAAGCTCG came in with a PBM binding z-score of 3.66.
Still for that read-out and setting: the same measure for TCTAGTTGGTCCCGGAGGTCACACACGACGGGTA: 3.79.
On to ACGAGCAGGCCAAGGGTCACTCAAGATTAGTCCG, for which the PBM binding z-score stood at 3.96.
GCTGCTAGGTCACCTGATGGTCAGCTAAAGCTCG had a PBM binding z-score of 3.33.
Sequence GATACAGGGTAAAGGCCAGAGTACGCGTATTGAT showed a PBM binding z-score of 0.909.
On to ATATGTAGGTTAAGGGTCATTTAGGTTGGTTCGC, for which the PBM binding z-score amounted to 4.09.
In turn, CAAACTAGGTCAAGAGGTCAACGTCCGCTTCCCG gave a PBM binding z-score of 5.63.
The same measure, in the same setting: to CCTCACGGGTCACTCCAGGTTATAGCATCGGAGT belongs 3.09; to CGTCAAAGTTCAAGGTAACCTAACAGAAAGCAGC, 4.17; to TCTATTGGTTGAAGGGCAACCGACGAGTCCGTTT, 1.17.
Same read-out and setting: to TCGATTAGGTTAGTCGGGGCATTCAGCCAACATA belongs 0.609; to AGAATGAGGTTATTAAGGTCAGGGAATTGCGGTC, 4.31; to CAAACTAGGTCACCGGAAGGTCCAAGTCCGCATG, 3.77.
Still for that read-out and setting: the same measure for TCTACTAGGTCAGTTGGTCAGCTAACGAGCTGCC: 2.91; for CTACCAAGGTTAACAAGGTCGTTGATTACTATTC: 2.69; for CCTACTGGGCCATTCAGAGGTCATTGGTCATATG: 4.14.
With CGTCCTAGGTCAGCAGGTCAGTGAAAGCGACGTG, the PBM binding z-score worked out at 4.37.
On the same count and under the same terms, to AGAACGAGGGCACGCGGAGTTGATAGCAGAGTAG belongs 1.42; to TAGCCTAGGTCATGCGGGCCAGTTTAGTGTCGGC, 3.03; to CGAACGAGGGCATGAGTTGGTAGCAAATGCCGAT, 0.553.
On the same count and under the same terms, to CCTACTGGCCCAAAAAGGTCATTGATGCCGATAA belongs 4.52; to ACTAGTTGGTCGGCTGAGGTCACACACAATTCGG, 4.05; to TCTTGTAGATCAACAGGAGGTTATGAAAGATCGA, 0.222.
In turn, TCATATAGGTAATACAAGTGAAAGTCGGCATCTA gave a PBM binding z-score of 0.148.

The subject of the next assay is RARg:RXRa (NR concentration 270 nM, RXRa partner concentration 90 nM). The description is as above. An outline of the steps:
as §1
CCTGCTAGGTCATGGGCAGCTAATCTACAGTATG had a PBM binding z-score of 4.04.
GCGACTGGGGCATCAGCAGGTTACCAGAACTTAA gave a PBM binding z-score of 0.911.
Turning to TTACCAAGGTGAGGGTCGTTGATCCCTCTGTAGA, the PBM binding z-score came out at 0.785.
Turning to ATATGTAGGTTATCGGGTCATTGAGTTTGCGCAT, the PBM binding z-score came to 3.43.
The sequence ATCTGTAGGTAAAGTTCAGTGAAAGATCGATAGA showed a PBM binding z-score of 1.86.
With TCTCGGAGGACACGAAGGTCACAGCTTTCCAGAG, the PBM binding z-score turned out to be 4.52.
Same read-out and setting: the same measure for CCTACTCGGCCAAGGTCATTGATCAGTCAAAGCA: 3.95; for CCTACTGGGCCATCAAGTCATTGATATCAACGTT: 0.122; for ACTAGCAGGCCAATGGTCACTCAAGATTAGTCCG: 0.131.
Consider AGTCACAGTTCAGGACGAGGTAACGTAAAGCACG, for which the PBM binding z-score came out at 2.48.
In turn, TCATATAGGTAAATCCTAGGTGAAAGTCCGATCT registered a PBM binding z-score of 0.491.
As to TCTTGTAGATCCATAGAGGTTAAGAAAGTGCGCT, the PBM binding z-score amounted to 0.611.
In turn, CGTTCAAGGTCAGAGAGGTCAGTGAATGCCGAGT displayed a PBM binding z-score of 6.32.
The same measure, in the same setting: the same measure for TGACCAAGGTGAAAGGTCGTTGATGCACGCCTTG: 4.18; for CGTCCAAGGTTAGAGAGGTCAGTGAATGCCGAGT: 3.53.
The sequence ACTAGTTGGTCAGCTGACGTCACACACAATTCGG yielded a PBM binding z-score of 0.549.
GCTGCTAGGTCAACTGTTGGTCAGCTAAAGCTCG showed a PBM binding z-score of 5.23.
The same measure, in the same setting: the same measure for TCTAGTTGGTCCCGGAGGTCACACACGACGGGTA: 3.99.
Still for that read-out and setting: to ACGAGCAGGCCAAGGGTCACTCAAGATTAGTCCG belongs 4.21.
Consider GCTGCTAGGTCACCTGATGGTCAGCTAAAGCTCG, for which the PBM binding z-score came out at 4.88.
GATACAGGGTAAAGGCCAGAGTACGCGTATTGAT came in with a PBM binding z-score of 0.831.
ATATGTAGGTTAAGGGTCATTTAGGTTGGTTCGC yielded a PBM binding z-score of 4.79.
Take CAAACTAGGTCAAGAGGTCAACGTCCGCTTCCCG: the PBM binding z-score was found to be 7.92.
CCTCACGGGTCACTCCAGGTTATAGCATCGGAGT gave a PBM binding z-score of 4.28.
On the same count and under the same terms, to CGTCAAAGTTCAAGGTAACCTAACAGAAAGCAGC belongs 5.43; to TCTATTGGTTGAAGGGCAACCGACGAGTCCGTTT, 0.455.
On the same count and under the same terms, the same measure for TCGATTAGGTTAGTCGGGGCATTCAGCCAACATA: 0.149; for AGAATGAGGTTATTAAGGTCAGGGAATTGCGGTC: 4.16.
Sequence CAAACTAGGTCACCGGAAGGTCCAAGTCCGCATG came in with a PBM binding z-score of 5.27.
Still for that read-out and setting: to TCTACTAGGTCAGTTGGTCAGCTAACGAGCTGCC belongs 2.74.
Sequence CTACCAAGGTTAACAAGGTCGTTGATTACTATTC registered a PBM binding z-score of 2.82.
CCTACTGGGCCATTCAGAGGTCATTGGTCATATG registered a PBM binding z-score of 4.18.
CGTCCTAGGTCAGCAGGTCAGTGAAAGCGACGTG: the PBM binding z-score worked out at 4.95.
Still for that read-out and setting: the same measure for AGAACGAGGGCACGCGGAGTTGATAGCAGAGTAG: 2.32; for TAGCCTAGGTCATGCGGGCCAGTTTAGTGTCGGC: 3.96.
Turning to CGAACGAGGGCATGAGTTGGTAGCAAATGCCGAT, the PBM binding z-score stood at 0.807.
CCTACTGGCCCAAAAAGGTCATTGATGCCGATAA showed a PBM binding z-score of 4.52.
Still for that read-out and setting: to ACTAGTTGGTCGGCTGAGGTCACACACAATTCGG belongs 3.76; to TCTTGTAGATCAACAGGAGGTTATGAAAGATCGA, 0.765.
Same read-out and setting: to TCATATAGGTAATACAAGTGAAAGTCGGCATCTA belongs 0.857.
